# Results from PubChem BioAssay AID2322 (Broad Institute, 2010).
# In all, about 27,000 compounds went through this assay and about 120 (0.44%) were called active. Cut-off read from the data, not from the text of the source: active = inhibition above about 20%; inconclusive = no clear call, values can overlap the other calls; inactive = below that. What follows is part of a selection rich in actives, with near analogues and random picks from the rest.
# Target: Serine/threonine-protein kinase 33 (Homo sapiens) (UniProt Q9BYT3)
# Sequence (Q9BYT3 whole entry, looked up): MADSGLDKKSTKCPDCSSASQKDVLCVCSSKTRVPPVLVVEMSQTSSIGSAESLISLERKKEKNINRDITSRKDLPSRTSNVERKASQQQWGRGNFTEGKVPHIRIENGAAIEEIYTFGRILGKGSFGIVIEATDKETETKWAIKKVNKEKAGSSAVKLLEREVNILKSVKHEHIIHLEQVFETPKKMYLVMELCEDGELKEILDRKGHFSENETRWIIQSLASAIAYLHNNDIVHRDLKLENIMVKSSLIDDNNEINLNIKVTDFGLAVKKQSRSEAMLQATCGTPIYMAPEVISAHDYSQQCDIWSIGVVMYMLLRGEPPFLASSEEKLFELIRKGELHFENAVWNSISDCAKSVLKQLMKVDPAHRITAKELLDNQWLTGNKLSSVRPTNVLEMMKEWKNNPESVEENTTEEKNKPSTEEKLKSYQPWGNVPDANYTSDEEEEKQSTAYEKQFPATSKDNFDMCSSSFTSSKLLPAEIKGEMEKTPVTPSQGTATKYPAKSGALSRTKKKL
# Experiment: STK33 kinase inhibitors, primary screen, biochemical, luminescence, ADP-Glo, MBP substrate (AID 2322)
# Settings: at 12.5 µM, stronger effect = higher value
row,SMILES,inhibition
1,Cc1nc2ccccc2n1CC(O)COc1ccc(C2C=CCC2)cc1 (centres undefined),-1.35% (inactive)
2,CS(=O)(=O)CCC(C(=O)N1CCOCC1)N1C(=O)c2ccc(Br)cc2C1=O (centres undefined),-0.215% (inactive)
3,COc1cc2c(cc1NC(=O)C1CCC(=O)N1S(=O)(=O)c1ccc(C)cc1)oc1ccccc12 (centres undefined),-1.01% (inactive)
4,CCn1c(SCC(=O)Nc2ccc3c(c2)OCCO3)nnc1-c1ccncc1,0.907% (inactive)
5,N#Cc1c(NC(=O)C2CC(Cl)=CCC2C(=O)O)sc2c1CCC2 (centres undefined),-3.84% (inactive)
6,CCN(CC)C(=O)c1ccc(O)c(OC)c1,1.6% (inactive)
7,O=C(CN1CCCC1)Nc1sc2c(c1C(=O)Nc1ccccc1)CCCC2,-1.02% (inactive)
8,CN(CC(=O)Nc1ccc(C#N)cc1)S(=O)(=O)c1ccc(Cl)cc1,4.42% (inactive)
9,CCOC(=O)c1c(NC(=O)C2(C)Cc3ccccc3C(=O)O2)sc2c1CCCC2 (centres undefined),0.582% (inactive)
10,O=C(NCc1ccco1)c1ccc2c(c1)C(=O)N(Cc1cccnc1)C2=O,-0.956% (inactive)
11,CN1CCN(S(=O)(=O)c2ccc(NC(=O)C3CC=CCC3C(=O)O)cc2)CC1 (centres undefined),-6.02% (inactive)
12,CC(C)N1C(=O)[C@@]2(Cc3ccccc31)c1ccccc1C(=O)N(C1CCCCC1)[C@H]2c1ccc(CO)cc1,4.98% (inactive)
13,C[C@@H]1CN([C@H](C)CO)C(=O)c2cc(NC(=O)Nc3ccc4c(c3)OCO4)ccc2O[C@H]1CN(C)Cc1ccc(-c2ccccc2)cc1,0.655% (inactive)
14,O=C(COc1ccc2ccccc2c1Br)NCCN1CCOCC1,0.329% (inactive)
15,COc1cccc(-c2cnc3c(c2)C(=O)N([C@H](C)CO)C[C@H](C)[C@H](CN(C)Cc2ccncc2)O3)c1,-1.09% (inactive)
16,C[C@H]1CN([C@@H](C)CO)C(=O)c2cc(NC(=O)CCN3CCOCC3)ccc2O[C@@H]1CN(C)C(=O)Nc1ccc(C(F)(F)F)cc1,-0.787% (inactive)
17,Cc1noc(C)c1NC(=O)Nc1ccc2c(c1)C(=O)N([C@H](C)CO)C[C@H](C)[C@@H](CN(C)C(=O)Nc1ccc(C(F)(F)F)cc1)O2,3.9% (inactive)
18,CCOC(=O)c1c(NC(=O)Cn2nc([N+](=O)[O-])c(Br)c2C)sc2c1CCCC2,2.08% (inactive)
19,O=[N+]([O-])c1ccc(NCCNCc2cccnc2)cc1,0.298% (inactive)
20,Nc1ccc2c3c(cccc13)C(=O)NC2=O,28.5% (active)
21,C[C@H]1CN([C@@H](C)CO)C(=O)CCCn2nncc2CO[C@@H]1CN(C)S(=O)(=O)c1cccc(C#N)c1,4.45% (inactive)
22,Cn1c(=O)c2c(nc(SCC(=O)NC(C)(C)C)n2Cc2ccccc2F)n(C)c1=O,-1.84% (inactive)
23,COc1ccccc1NC(=O)CCC(=O)c1ccc(C)cc1,0.187% (inactive)
24,COc1ccc(NC(=O)COc2cc(C)c(Br)c(C)c2)c([N+](=O)[O-])c1,-1.64% (inactive)
25,C[C@@H]1CN([C@H](C)CO)C(=O)CCCn2nncc2CO[C@@H]1CN(C)S(=O)(=O)c1cccc(C#N)c1,-5.23% (inactive)

row,SMILES,inhibition
1,CCn1c(SCC(=O)c2ccc(OC)cc2)nnc1-c1ccc(Cl)cc1Cl,-3.02% (inactive)
2,O=C(COc1ccc2c(=O)c(-c3ccccc3)coc2c1)Nc1ccc(F)cc1,1.18% (inactive)
3,O=C(CCn1nc(-c2ccc(Cl)cc2)c2ccccc2c1=O)Nc1cccc(C(F)(F)F)c1,0.989% (inactive)
4,C[C@@H]1CN([C@@H](C)CO)C(=O)Cc2cc(NC(=O)Nc3ccc4c(c3)OCO4)ccc2O[C@@H]1CN(C)CC1CCCCC1,1.59% (inactive)
5,O=C(CSc1nc2ccc(NC(=O)c3ccccc3Cl)cc2s1)Nc1ccc(F)cc1,0.13% (inactive)
6,CC(=O)Nc1ccc(S(=O)(=O)NC2(C(F)(F)F)C(=O)N(Cc3ccc(F)cc3)C3=C2C(=O)CC(C)(C)C3)cc1 (centres undefined),-0.346% (inactive)
7,C[C@@H]1CN([C@@H](C)CO)C(=O)Cc2cc(NC(=O)C3CCCCC3)ccc2O[C@@H]1CN(C)Cc1ccncc1,0.459% (inactive)
8,C[C@H]1CN([C@@H](C)CO)C(=O)CCCn2nncc2CO[C@H]1CN(C)Cc1ccc2c(c1)OCO2,5.15% (inactive)
9,COc1ccc(N(CC(=O)Nc2cccnc2)S(C)(=O)=O)c(OC)c1,1.05% (inactive)
10,COC(=O)Nc1ccc(S(=O)(=O)N2CCCC(C(=O)Nc3ccc(N(C)C)cc3)C2)cc1 (centres undefined),-2.4% (inactive)
11,O=C(CN1C(=O)COc2ccc(Cl)cc21)Nc1ccc(N2CCOCC2)cc1,6.98% (inactive)
12,COc1ccc(N(CC(=O)Nc2cc(C)ccc2OC)S(C)(=O)=O)cc1Cl,-2.26% (inactive)
13,CCc1cc(Br)cc(C)c1NC(=O)CSc1nnc(-c2ccc(Cl)cc2)n1C,3.71% (inactive)
14,COc1cccc(NC(=O)N(C)C[C@@H]2OCc3cn(nn3)CCCC(=O)N([C@@H](C)CO)C[C@H]2C)c1,-4.73% (inactive)
15,COc1cccc(NC(=O)CCC(=O)O)c1,-2.64% (inactive)
16,Cc1ccc(N(C(C)C(=O)Nc2ccc(F)c(Cl)c2)S(C)(=O)=O)cc1C (centres undefined),-3.25% (inactive)
17,CNC[C@H]1OCc2cnnn2CCCC(=O)N([C@H](C)CO)C[C@@H]1C,2.08% (inactive)
18,Cc1cccc(NC(=O)CSc2nnc3c4ccccc4nc(-c4ccccc4)n23)c1,-2.64% (inactive)
19,COC(=O)c1ccc(NC(=O)CSc2nc(-c3ccccc3)cc(=O)[nH]2)cc1,4.41% (inactive)
20,CCOC(=O)c1sc(NC(=O)c2cc(C)on2)c(C(=O)OCC)c1C,-1.02% (inactive)
21,O=C(COc1ccc2oc3c(c2c1)CCCC3)Nc1cccnc1,-2.38% (inactive)
22,O=C(c1ccc(NCc2cccnc2)c([N+](=O)[O-])c1)N1CCCCC1,2.99% (inactive)
23,O=C(CSc1nc2c(c(C(F)(F)F)n1)CCCC2)N1c2ccccc2Sc2ccccc21,2.75% (inactive)
24,Cc1ccc(OCC(=O)Nc2cccc(NC(=O)c3ccco3)c2)cc1C,3.45% (inactive)
